About 83,000 compounds went through this panel and 20% of them were active in at least one assay; those are over-represented in the sample as a whole.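 Activity criterion: percent growth below 10, measured after cells in 96-well plates were exposed to a single compound concentration for 48 hours.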 Unmarked numbers belong to inactive results. The source made the active and inactive calls.

For the experiment, the system named is OVCAR-3 ovarian. Description: NCI-60 one-dose screen, 48 h (100 = growth as untreated, 0 = no growth, -100 = all killed). To be noted: 10 µM unless noted.
Consider `COc1ccc(-c2oc3cc(O)c(OC)c(O)c3c(=O)c2OC)cc1O`, for which the growth is -40.1% (active).
Next, `c1ccc(-c2nnc(Nc3nnc(-c4ccccc4)s3)s2)cc1`: 105%.
For `CCN1CCN(c2cc(-c3cn[nH]c3-c3cc(C)cc(OC)c3)nc(-c3cccnc3)n2)CC1`, the growth is 67.6%.
For the compound `CCCn1cnc2c1c(=O)n(CCCCC(C)=O)c(=O)n2C`, the growth was 115%.
`O=C1C2C3C=CC(O3)C2C(=O)N1Nc1ccccc1` (configuration not stated): the growth is 113%.
The value for `O=C(Nc1ccncc1)C(=O)c1cn(S(=O)(=O)c2cccc(F)c2)c2ccccc12` was 23.5%; that for `COc1ccc(-c2csc(NC(=O)c3cc(OC)c(OC)c(OC)c3)n2)cc1` was 105%; that for `CCC1=C(c2ccc(OC)cc2)C(C)(C)Oc2cc(O)c(CN3CCCC3)cc21` was 83.4%.
Next, `CCOc1nc(-c2ccccc2)cc2c(O)c(-c3nnco3)[nH]c(=O)c12`: 27.8%.
For `C=C1CC[C@@H]2[C@](C)(COC(C)=O)[C@H](OC(C)=O)CC[C@@]2(C)[C@@H]1CC(Nc1ccc(S(=O)(=O)Nc2cc(C)on2)cc1)C1=CCOC1=O` (some centres not stated), the growth was 7.95% (active).
The value for `COc1ccc(C2=NN(C(=O)c3cc(OC)c(OC)c(OC)c3)C(c3ccc(C#N)cc3)C2)cc1OC` (configuration not stated) was -47.8% (active); that for `O=C1/C(=N/O)CCc2ccccc21` was -6.51% (active); that for `O=C(/C=C/c1cccnc1)NCCCCC1CCCN(C(=O)c2ccccc2)C1` (configuration not stated) was 74.7%.
Regarding `COc1ccc(Nc2ccnc(NCCCNc3ccnc4cc(Cl)ccc34)n2)cc1`, the growth is -84.5% (active).
Turning to `COc1ccc2nc(NC(=O)c3cc(-c4ccc(F)cc4)n4nc(-c5ccccc5)cc4n3)sc2c1`, the growth is 67.9%.
Next, `COc1cc(/C=C/C(=O)N2CCN(C(=O)/C=C/c3ccccc3)CC2)cc(OC)c1OC`: 120%; `O=C1C[C@@H]2/C(=C(O)\C=C\c3ccccc3)C(=O)C=C[C@@H]2O1`: -46.2% (active).
Next, `COc1cc(/C=C/c2nnc(-c3cc(-c4ccccc4)n[nH]3)o2)cc(OC)c1OC`: 107%; `O=[N+]([O-])c1ccc2c(c1)S(=O)c1cc([N+](=O)[O-])ccc1N2`: 113%; `C/C(=C\CCc1ccoc1)CC/C=C(\C)CCCN1CCC(CO)CC1`: 82.4%.
The value for `O=C1/C(=C/c2ccc([N+](=O)[O-])o2)Oc2ccc(Cl)cc21` was -74.5% (active).
Turning to `COc1cc(C2NC(c3ccc(Cl)cc3)C(C)/C(=N/NC(N)=S)C2C)cc(OC)c1OC` (configuration not stated), the growth was 98.6%.
Next, `CCC(CC)NCCCCCNc1cc(OC)cc2cccnc12`: 83.3%; `CCOc1nc(-c2ccccc2)cc2c(O)c(C(=O)n3nc(C)cc3C)[nH]c(=O)c12`: 112%.
Next, `O=C(/C(=N/O)S(=O)(=O)c1ccccc1)c1cccs1`: 109%; `COc1cc(C2NC(c3ccc(Cl)cc3)C(C)C(=NC(=O)c3cnccn3)C2C)cc(OC)c1OC` (configuration not stated): 107%.
The value for `COc1ccc2c(c1)C(=O)/C(=C/c1ccc([N+](=O)[O-])s1)O2` was -35.7% (active); that for `COc1cc(C(=O)/C=C/c2cccnc2Nc2ccccc2)cc(OC)c1OC` was -98.5% (active).
Regarding `CCCCn1c(Cc2ccc(Cl)cc2)nc2cc(OC)c(OC)cc2c1=O`, the growth was 80.9%.
The value for `OCCOc1c(Cl)cc(Cl)cc1Cl` was 118%; that for `COc1ccc2nc3cc(Cl)ccc3c(N3CCN(c4ccnc(Nc5ccc(F)cc5)n4)CC3)c2c1` was 82.4%; that for `COc1ccc(-c2cc(Cc3cccs3)c(=O)n(Cn3ccc4ccccc43)n2)cc1` was 111%.
Take `CCc1[nH]nc(-c2ccc(OC)cc2)c1-c1ccccc1OCCN(CC)CC`: the growth was 104%.
Turning to `COc1ccc(-c2cc(C(=O)Nc3nc4cc(C)c(C)cc4s3)nc3cc(-c4ccccc4)nn23)cc1OC`, the growth is 138%.
For the compound `Nc1ccc2c3c(cccc13)-c1ccccc1-2`, the growth was 88.4%.
The value for `COc1cccc(-c2nnc(N)o2)c1` was 90.4%; that for `COc1cc2c(cc1OCCCOc1ccc(-c3cc4ccccc4c4ccccc34)cc1)N=C[C@@H]1CCCN1C2=O` was -48.4% (active).
